# According to publication PMC5540273 (PLoS ONE, 2017):
# Legend:
# Details in all cases: concentration: 1 μM,replicates: in singlicate; n = 1
# MEK5 = test system: T1, MEK5
# T1 construct: gene MAP2K5
# MEK6 = test system: T2, MEK6
# T2 construct: gene MAP2K6
# MELK = test system: MELK
# MERTK = test system: MERTK
# MET = test system: MET
# MINK = test system: T3, MINK
# T3 construct: gene MINK1
# MKK7 = test system: MKK7
# MKNK1 = test system: MKNK1
# MKNK2 = test system: MKNK2
# MLCK = test system: T4, MLCK
# T4 construct: gene MYLK3
# MLK1 = test system: T5, MLK1
# T5 construct: gene MAP3K9
# MLK2 = test system: MLK2
# MLK3 = test system: MLK3
# MRCKA = test system: MRCKA
# MRCKB = test system: T6, MRCKB
# T6 construct: gene CDC42BPB
# MST1R = test system: MST1R
# MST1 = test system: T7, MST1
# T7 construct: gene STK4
# MST2 = test system: T8, MST2
# T8 construct: gene STK3
# MST3 = test system: T9, MST3
# T9 construct: gene STK24
# MST4 = test system: MST4
# 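Note: KINOMEscan kinase panel screen.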
Compound,%Inh (MEK5) [%],%Inh (MEK6) [%],%Inh (MELK) [%],%Inh (MERTK) [%],%Inh (MET) [%],%Inh (MINK) [%],%Inh (MKK7) [%],%Inh (MKNK1) [%],%Inh (MKNK2) [%],%Inh (MLCK) [%],%Inh (MLK1) [%],%Inh (MLK2) [%],%Inh (MLK3) [%],%Inh (MRCKA) [%],%Inh (MRCKB) [%],%Inh (MST1R) [%],%Inh (MST1) [%],%Inh (MST2) [%],%Inh (MST3) [%],%Inh (MST4) [%]
COc1cccc(OC)c1C(=O)Nc1cccc(-c2nn3ccccc3c2-c2ccnc(Nc3cccc(F)c3)n2)c1 [GSK361065],93.2,3,0,50,34,0,0,0,0,2,4,10,10,0,3,23,20,61,7,0
CCn1c(-c2nonc2N)nc2cncc(CNC3CCNCC3)c21.Cl [SB-747651],32,0,37,0,2,0,0,0,17,0,3,0,0,7,4,31,19,0,0,0
COc1cccc(CNC(=O)NC2CCN(c3ccnc(Nc4cc(OC)c(OC)c(OC)c4)n3)C2)c1 (stereo not shown) [GSK1379765],99.9,0,15,17,26,12,0,21,39,6,25,26,41,17,0,49,0,27,0,0
Cn1ccc2ncnc(Oc3ccc(NC(=O)Nc4cnn(C(C)(C)C)c4)c(Cl)c3)c21,18,0,16,65,35,70,0,4,78,0,30,26,0,0,0,10,12,0,4,0
CCOC(=O)N1CCC(n2cnc(-c3ccc(F)cc3)c2-c2ccnc(N)n2)CC1 [SB-219952],29,1,0,21,16,54,11,19,49,0,4,0,27,20,3,0,20,0,44,0
C[C@@H]1CNc2c(sc3ccc4nc(-c5ccncc5)ccc4c23)C(=O)N1,33,0,0,100,50,28,0,0,21,54,2,0,4,0,9,18,2,6,10,0
COc1ccc(Nc2nccc(N3CCC(NC(=O)c4cccc(C#N)c4)C3)n2)cc1 (stereo not shown) [GSK1379730],8,0,0,24,9,0,17,0,5,3,1,0,22,0,0,29,19,0,0,0
O=C(Nc1cccc(C(F)(F)F)c1)c1cccc(Oc2ccc3nccn3n2)c1,32,0,0,17,16,12,36,7,26,0,9,7,8,23,3,3,29,0,0,28
CC(C)S(=O)(=O)N1CCN(Cc2ccc3c(c2)nc(NC(=O)c2ccsc2)n3C[C@H](O)c2ccccc2)CC1 [GW635815],91.9,0,28,83,20,60,0,7,0,0,90.6,43,79,0,16,36,5,0,1,0
Cc1cccc(-c2nc(Nc3ccncc3)c3sccc3n2)n1 [GW869641],58,10,36,0,28,77,16,0,0,10,3,34,19,67,98.5,0,37,17,5,40
COc1cccc(C2=C(Nc3cccc(Cl)c3)C(=O)NC2=O)c1 [SB-341556],38,0,0,0,0,0,10,0,27,0,0,16,0,0,0,0,100,22,0,0
CN(c1cccc(CNc2nc(Nc3ccc4c(c3)CC(=O)N4)ncc2C(F)(F)F)c1)S(C)(=O)=O,0,0,84,80,93.9,76,0,0,28,1,93.3,82,87,0,0,15,0,10,16,2
O=C(Nc1ccccc1)c1cccc(Oc2ccc3nccn3n2)c1,9,0,11,0,0,6,0,7,6,1,0,0,0,9,0,7,25,14,37,0
O=C(NCC1CC1)c1ccc(-c2cc(C(=O)NC3CC3)ccc2F)cc1 [GW810445],0,5,17,0,0,0,8,3,0,0,7,0,0,0,0,0,55,0,0,0
COC(=O)c1cccc(NC(=O)NC2CCN(c3ccnc(NCc4ccc(F)cc4)n3)CC2)c1 [GSK1379860],8,0,0,0,0,0,45,0,9,0,0,0,0,12,0,31,0,0,0,0
Nc1nccc(-c2ccc3c(N)n[nH]c3c2)n1 [GSK1034945],38,0,24,16,0,47,0,11,86,96.1,0,0,0,11,5,27,3,0,0,0
O=C(Nc1cccc(Oc2ccc3nccn3n2)c1)Nc1cccc(C(F)(F)F)c1,97,0,10,24,0,27,0,8,0,0,0,39,0,0,0,10,6,0,0,0
CC(=O)c1c(-c2ccncc2)[nH]c(-c2ccncc2)c1C [GW493036],2,0,0,0,11,29,0,14,46,0,4,0,0,20,3,42,11,8,0,0
CC(=O)Nc1ccc(-c2cc3ncnc(SCC(=O)O)c3s2)cc1,17,20,0,0,0,25,0,0,0,40,0,18,0,0,0,25,2,16,24,2
Cl.c1ccc(Oc2ccc(Nc3ccnc4cc(-c5ccc(CN6CCNCC6)o5)ccc34)cc2)nc1 [GW567142],99.9,16,0,0,0,27,11,0,42,4,0,0,0,0,0,39,0,31,8,0
Cc1nnc(-c2ccc3occ(-c4ccc(S(C)=O)cc4)c3n2)o1 (stereo not shown),0,0,0,0,0,0,0,0,0,0,0,0,0,0,43,2,0,0,0,0

Compound,%Inh (MEK5) [%],%Inh (MEK6) [%],%Inh (MELK) [%],%Inh (MERTK) [%],%Inh (MET) [%],%Inh (MINK) [%],%Inh (MKK7) [%],%Inh (MKNK1) [%],%Inh (MKNK2) [%],%Inh (MLCK) [%],%Inh (MLK1) [%],%Inh (MLK2) [%],%Inh (MLK3) [%],%Inh (MRCKA) [%],%Inh (MRCKB) [%],%Inh (MST1R) [%],%Inh (MST1) [%],%Inh (MST2) [%],%Inh (MST3) [%],%Inh (MST4) [%]
CC(=O)Nc1nc2cnc(Nc3cc(NC(=O)c4cccc(CC(C)(C)C#N)c4)ccc3C)nc2s1,46,0,8,31,7,3,0,0,41,0,0,14,5,0,0,26,5,0,0,0
CN(c1ccccc1CNc1nc(Nc2ccc3c(c2)CC(=O)N3)ncc1C(F)(F)F)S(C)(=O)=O,17,93.9,94.3,97.3,86,48,0,0,0,43,95.4,77,92.9,0,0,65,14,70,30,77
Cc1ccc(CC(=O)N2CCc3cc(-c4cn(C)c5ncnc(N)c45)ccc32)cc1 [GSK2634758],99.9,0,7,27,86,6,18,0,52,12,15,17,24,0,9,39,94.9,58,56,35
Cn1ccc2ncnc(Oc3ccc(NC(=O)Nc4cccc(C(F)(F)F)c4)c(F)c3)c21,35,0,10,98,50,0,0,18,89,0,21,0,32,4,0,19,0,0,0,0
C[C@@H](Oc1cc(-n2cnc3cc(-c4ccncc4)ccc32)sc1C(N)=O)c1ccccc1Cl [GSK479719],21,0,0,86,52,0,0,0,28,0,61,0,24,0,8,21,56,70,0,0
CNC(=O)c1ccccc1Nc1nc(Nc2cccc(CS(C)(=O)=O)c2)ncc1C.O=CO [GSK1520489],99.9,39,94.6,100,97.3,58,0,0,50,41,97.5,80,72,2,4,93.4,80,49,34,54
CS(=O)(=O)Nc1ccc(-c2ccnc3[nH]ccc23)cc1 [GSK993273],67,16,51,56,2,23,0,72,95.9,15,4,33,10,12,9,34,11,5,20,11
NC(=O)Nc1sc(-c2ccc(F)cc2)cc1C(N)=O [GW789449],89,21,12,10,12,60,0,8,0,0,39,25,35,0,0,0,37,49,21,25
Cc1cccc2c(-c3ccncc3)c(-c3ccc(F)cc3)nn12.Cl [GW461487],6,0,0,5,0,30,0,1,0,0,0,0,0,0,4,44,90.4,46,16,0
Cn1ccc2ncnc(Oc3ccc(NC(=O)Nc4cc(C(C)(C)C)on4)c(Cl)c3)c21,71,7,20,94.8,48,91.6,0,3,90,7,11,21,0,13,0,73,0,0,6,0
Cc1n[nH]c2cc(Nc3ccnc(Nc4cccc(CN5CCOCC5)c4)n3)ccc12 [GW682569],98.6,0,0,85,14,22,0,23,67,0,89,38,58,1,0,34,0,26,14,0
Cn1ccc2ncnc(Oc3ccc(NC(=O)Nc4cncc(C(F)(F)F)c4)c(Cl)c3)c21,22,0,0,81,12,0,0,0,0,0,0,0,0,0,0,0,0,0,0,0
CN1CCN(CCNc2nc3cc(Oc4ccc(NC(=O)Nc5cc(C(F)(F)F)ccc5F)cc4)ccc3[nH]2)CC1.Cl.Cl [GW768504],2,12,0,85,6,0,0,24,26,0,0,40,0,0,4,0,16,0,0,0
OCCn1cc(-c2cnc3nnn(Cc4ccc5ncccc5c4)c3n2)cn1,0,0,32,0,79,0,0,0,0,13,0,0,0,0,0,0,0,0,0,0
COC(=O)c1cccc(NC(=O)NC2CCN(c3ccnc(Nc4cc(OC)c(OC)c(OC)c4)n3)C2)c1 (stereo not shown) [GSK1379767],98.8,4,0,40,19,3,21,12,32,12,33,0,34,14,0,39,6,2,0,0
c1ccc(Oc2ccc(Nc3ccnc4ccc(-c5ccccn5)cc34)cc2)cc1 [GW407034],99.9,0,0,9,16,0,0,0,17,13,1,3,5,2,9,0,0,0,4,0
Cl.Nc1n[nH]c2cc(-c3ccccn3)ccc12 [GSK2189892],45,0,2,0,0,0,0,0,32,0,0,0,15,0,0,27,0,0,0,0
CC(C(=O)NC1CCN(c2ccnc(Nc3ccc(F)cc3)n2)C1)c1ccc(Cl)cc1 (stereo not shown) [GSK1379713],7,0,0,0,0,0,0,5,0,0,0,12,0,0,0,0,5,0,0,0
O=C(Nc1n[nH]c2cc(-c3ccco3)ccc12)C1CC1 [SB-737447],76,0,0,0,0,63,0,0,39,78,0,34,0,25,1,0,0,15,17,3
N#Cc1cccc(C(=O)NC2CCN(c3ccnc(Nc4ccc(F)cc4)n3)C2)c1 (stereo not shown) [GSK1379708],12,0,0,49,18,0,0,0,0,0,1,0,9,6,0,39,2,0,0,0
